eIF4H inh: inhibitors of RNA binding by human eIF4H; Q15056; eIF4H fluorescence polarization binding assay; inhibition, % at 35 µM; actives 0.94% (n = 290,000); AID 2012;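 also: calls also rest on retests at 20 µM and on dose response follow-up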
PABP1 MLLE inh: inhibitors of microRNA-mediated deadenylation, human PABP1 MLLE binding; AID 588489; inhibition, % at 20 µM; P11940; actives 0.36% (n = 360,000); GST-MLLE / FITC-PAM2 fluorescence polarization; in the data active = inhibition above about 35%, passing the limit was not always enough;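 also: plate controls were DMSO wells with GST-MLLE for no effect and wells lacking GST-MLLE protein for full effect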
Target sequence (P11940 whole entry, looked up): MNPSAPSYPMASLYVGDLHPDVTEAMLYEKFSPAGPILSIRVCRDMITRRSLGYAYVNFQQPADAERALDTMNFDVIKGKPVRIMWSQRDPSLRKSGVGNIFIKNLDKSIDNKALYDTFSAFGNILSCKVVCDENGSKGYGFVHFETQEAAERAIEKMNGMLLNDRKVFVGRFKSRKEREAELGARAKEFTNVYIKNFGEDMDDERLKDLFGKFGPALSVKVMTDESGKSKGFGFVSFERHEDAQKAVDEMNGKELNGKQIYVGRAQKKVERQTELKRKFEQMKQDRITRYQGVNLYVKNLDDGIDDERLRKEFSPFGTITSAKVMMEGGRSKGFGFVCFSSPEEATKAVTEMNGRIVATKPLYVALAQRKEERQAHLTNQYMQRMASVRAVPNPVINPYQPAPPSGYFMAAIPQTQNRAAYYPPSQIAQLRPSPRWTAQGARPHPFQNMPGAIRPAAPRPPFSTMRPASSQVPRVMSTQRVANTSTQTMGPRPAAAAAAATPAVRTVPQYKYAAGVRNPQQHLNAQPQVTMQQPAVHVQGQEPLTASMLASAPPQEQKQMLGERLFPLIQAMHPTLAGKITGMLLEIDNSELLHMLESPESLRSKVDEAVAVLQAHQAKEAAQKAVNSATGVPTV
PABP FP inh: blocks human PABP binding to poly(A) RNA. actives 1% (n = 290,000). AID 2014. P11940. fluorescence polarization. calls only at 35 µM;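 also: calls also rest on retests at 20 µM and on dose response follow-up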
eIF4E 4G PPI: inhibitors of eIF4E and eIF4G interaction in translation initiation; P63073+Q04637; TR-FRET eIF4E-eIF4GI(517-606) binding, 2 h; inhibition, % at 21.7 µM; actives 0.37% (n = 220,000); AID 782;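 active = inhibition above about 30%, limit read from the data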;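 also: 0% = full FRET control wells and 100% = background wells lacking eIF4GI fragment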
Active calls of the source: *. Sampled rows, rich in hits. Any-hit rate of the full collection: about 1.5%. Unless noted, no rule for the calls is given here.

c1ccc(NN=C(c2ccccc2)c2cccs2)cc1 was read as PABP1 MLLE inh -21.
For CCC(=O)Nc1ccc(-c2nnc(SCC(=O)Nc3nccs3)n2C)cc1 the results were eIF4H inh 12, PABP1 MLLE inh -118, PABP FP inh active and eIF4E 4G PPI -3.
For Nc1nc(COc2ccccc2C=O)nc(Nc2ccccc2)n1 the results were eIF4H inh -3, PABP1 MLLE inh 2, PABP FP inh inactive and eIF4E 4G PPI 97*.
For CN(C)S(=O)(=O)c1ccc(N2CCCC2)c(C(=O)Nc2nc3ccccc3s2)c1 the results were eIF4H inh -2, PABP1 MLLE inh -11, PABP FP inh inactive and eIF4E 4G PPI 2.
O=C(O)c1ccc2c(c1)CCCN2 was read as eIF4H inh 52*, PABP1 MLLE inh 18, PABP FP inh active and eIF4E 4G PPI 0.
Screening CCOC(=O)c1ccccc1NS(=O)(=O)c1cnn(CC)c1C returned eIF4H inh -2, PABP1 MLLE inh 8 and PABP FP inh inactive.
N#C/C(=N/Nc1ccc(OC(F)(F)F)cc1)C(N)=S was read as eIF4H inh -7, PABP1 MLLE inh 41*, PABP FP inh inactive and eIF4E 4G PPI 7.
Screening CN(C(=S)NC(=O)c1ccccc1)c1c(N)n(Cc2ccccc2)c(=O)[nH]c1=O returned eIF4H inh -8, PABP1 MLLE inh 40*, PABP FP inh inactive and eIF4E 4G PPI -11.
For NNC(=O)c1ccc2c(c1)S(=O)(=O)NNC2=O the results were eIF4H inh 2, PABP1 MLLE inh 12, PABP FP inh inactive and eIF4E 4G PPI 0.
`COc1ccc(OC)c(CN2CCC(C(=O)N3CCN(c4ccccc4F)CC3)CC2)c1` gave eIF4H inh 4, PABP1 MLLE inh -1, PABP FP inh inactive and eIF4E 4G PPI -2.
Screening COc1ccc(-c2cc(-c3ccco3)[nH]c(=O)c2C#N)cc1 returned eIF4H inh 74*, PABP1 MLLE inh 7, PABP FP inh active and eIF4E 4G PPI 0.
Screening O=C(N/N=C/c1ccc([N+](=O)[O-])o1)c1cc2ccccc2o1 returned eIF4H inh 70*, PABP1 MLLE inh -11, PABP FP inh active and eIF4E 4G PPI 1.
`C[C@H](O)[C@H](O)[C@H]1CNc2nc(N)[nH]c(=O)c2N1` gave PABP1 MLLE inh 89*.
For O=C(NCC1CCCO1)c1cc2nc(-c3ccco3)cc(C(F)(F)Cl)n2n1 (configuration not stated) the results were eIF4H inh 83*, PABP1 MLLE inh 8 and PABP FP inh active.
For O=C(O)[C@@H](c1ccccc1)N1Cc2ccccc2C1=O the results were eIF4H inh 2, PABP1 MLLE inh -10, PABP FP inh inactive and eIF4E 4G PPI 90*.
O=C(O)c1cccc(COc2ccc3c(c2)CCC3)c1 was read as eIF4H inh 45, PABP1 MLLE inh -12, PABP FP inh inactive and eIF4E 4G PPI 4.
CCCCC(=O)c1ccc(O)cc1 was read as eIF4H inh -9, PABP1 MLLE inh -3, PABP FP inh inactive and eIF4E 4G PPI 2.
COc1cc(/C=C2/S/C(=N/S(=O)(=O)c3ccccc3)NC2=O)c([N+](=O)[O-])cc1OC was read as eIF4H inh 22, PABP1 MLLE inh 39*, PABP FP inh inactive and eIF4E 4G PPI 2.
Screening COc1cccc(NC(=O)CSc2nnc(-c3ccco3)c(-c3ccco3)n2)c1 returned eIF4H inh 83*, PABP1 MLLE inh 26 and PABP FP inh active.
For CCOc1ccccc1C1NC(=O)c2ccccc2N1 (configuration not stated) the results were PABP1 MLLE inh -7.
`COc1ccc(NC(=O)c2cc(F)cc(F)c2)cc1S(=O)(=O)N1CCCCC1` gave PABP1 MLLE inh -29.
Cc1noc(C)c1CCC(=O)Nc1cc(Cl)ccc1C(=O)O was read as PABP1 MLLE inh 11.
Cc1cc(C(=O)OCC(=O)NNC(=O)c2cccs2)ccc1[N+](=O)[O-] was read as PABP1 MLLE inh -12.
Screening CC(=O)c1sc2nc(CSc3nnnn3-c3ccccc3)[nH]c(=O)c2c1C returned eIF4H inh inconclusive, PABP1 MLLE inh -135, PABP FP inh inactive and eIF4E 4G PPI 31*.
OCCN(Cc1ccccc1)Cc1ccc(Cl)cc1Cl was read as eIF4H inh 3, PABP1 MLLE inh 1, PABP FP inh inactive and eIF4E 4G PPI 4.
Screening COc1ccc(CCC(=O)Nc2ccc(C)c(S(=O)(=O)N(C)C)c2)cc1OC returned eIF4H inh 5, PABP1 MLLE inh 2, PABP FP inh inactive and eIF4E 4G PPI 2.
For CC[n+]1cc(-c2ccccc2)nc(N2CCOCC2)n1 the results were eIF4H inh -3, PABP1 MLLE inh -113, PABP FP inh active and eIF4E 4G PPI 30.
`CNC(=O)c1c(N)sc2c1CCCCC2` gave eIF4H inh 124*, PABP FP inh active and eIF4E 4G PPI -7.
`O=C(O)c1ccc(CNc2ccccc2C(=O)O)cc1` gave eIF4H inh 77*, PABP1 MLLE inh 0, PABP FP inh active and eIF4E 4G PPI -2.
Screening Cc1ccc(-c2cnc(C(O)c3ccc(Cl)c(Cl)c3)[nH]2)cc1 (configuration not stated) returned PABP1 MLLE inh 12.
`S=C(Nc1ccc2c(c1)OCO2)Nc1ccc2c(c1)OCO2` gave eIF4H inh 112*, PABP1 MLLE inh 23, PABP FP inh active and eIF4E 4G PPI 3.
For CCCNc1cc(=S)nc(N)[nH]1 the results were eIF4H inh inconclusive, PABP1 MLLE inh 42*, PABP FP inh inconclusive and eIF4E 4G PPI 2.
O=C(NN=Cc1ccc(F)cc1)c1ccccc1NS(=O)(=O)c1cccs1 was read as PABP1 MLLE inh 3.
Screening C/C=C/C(=O)OCC(=O)Nc1ccc(SC(F)F)cc1 returned eIF4H inh active, PABP1 MLLE inh 29, PABP FP inh active and eIF4E 4G PPI 2.
Screening Oc1[nH]c(N=C2N=c3ccccc3=N2)c2ccccc12 returned eIF4H inh 80*, PABP1 MLLE inh 13, PABP FP inh active and eIF4E 4G PPI -2.
`Cc1nc(S/C(=C/c2ccc(-c3ccc(Cl)cc3)o2)C(=O)O)n[nH]1` gave eIF4H inh 43, PABP1 MLLE inh -20, PABP FP inh inactive and eIF4E 4G PPI -9.
CCSC1=N/C(=C\c2ccc3c(c2)OCO3)C(=O)S1 was read as eIF4H inh -2, PABP1 MLLE inh -14, PABP FP inh inactive and eIF4E 4G PPI -2.
Screening O=C1CCCN1c1ccc([N+](=O)[O-])cc1 returned PABP1 MLLE inh -5.
CCOc1ccc(NC(=O)CN(C)C(=O)c2cc3c(s2)CCC3)cc1OCC was read as PABP1 MLLE inh 7.
`Cc1ccccc1-n1c(SCC(=O)Nc2ccccc2)nc2nc3c(cc2c1=O)CCCC3` gave eIF4H inh active, PABP1 MLLE inh -17, PABP FP inh inactive and eIF4E 4G PPI 0.

Screens as filed in PubChem.
